Experimental data as given in a collection of fitness landscapes (doi:10.1126/science.1257360).
The full ranking holds about 140,000 sequences; the median of “enrichment ratio after two sorts for PhoP signalling” is about 0, and the highest 2% start at about 11. Shown is part of a subset that was picked to be rich in the highest values.

B1: PhoQ; a variant is named by its letters at X, in order, P23837 (parent)
chain: MKKLLRLFFPLSLRVRFLLATAAVVLVLSLAYGMVALIGYSVSFDKTTFRLLRGESNLFYTLAKWENNKLHVELPENIDKQSPTMTLIYDENGQLLWAQRDVPWLMKMIQPDWLKSNGFHEIEADVNDTSLLLSGDHSIQQQLQEVREDDDDAEMTHSVAVNVYPATSRMPKLTIVVVDTIPVELKSSYMVWSWFIYVLSANLLLVIPLLWVAAWWSLRPIEALAKEVRELEEHNRELLNPATTRELTSLVRNLNRLLKSERERYDKYRTTLTDLTHSLKTPLXXLQXXLRSLRSEKMSVSDAEPVMLEQISRISQQIGYYLHRASMRGGTLLSRELHPVAPLLDNLTSALNKVYQRKGVNISLDISPEISFVGEQNDFVEVMGNVLDNACKYCLEFVEISARQTDEHLYIVVEDDGPGIPLSKREVIFDRGQRVDTLRPGQGVGLAVAREITEQYEGKIVAGESMLGGARMEVIFGRQHSAPKDE

Variants of: B1
Experiment: enrichment ratio after two sorts for PhoP signalling (ratio (wild type AVST 3.29)); higher = more functional
Conditions: with PhoP (E. coli)

Variant | enrichment ratio
ILLC | ≤ 0.25
TKRF | ≤ 0.25
EMVN | ≤ 0.25
VCYH | ≤ 0.25
HYMK | ≤ 0.25
KEFY | ≤ 0.25
LSFV | 5.15
SLYE | ≤ 0.25
FVML | 13.2
TVML | 1.47
NVML | ≤ 0.25
EIFI | ≤ 0.25
NLQN | ≤ 0.25
IMRF | ≤ 0.25
TCCR | 13.1
TEKR | ≤ 0.25
TCKR | ≤ 0.25
VECR | ≤ 0.25
CDCR | ≤ 0.25
TECR | 16.3
QFGW | ≤ 0.25
KPGY | ≤ 0.25
KAWY | ≤ 0.25
VNCT | 1.24

Variant | enrichment ratio
MEFD | ≤ 0.25
NQCH | ≤ 0.25
WICH | ≤ 0.25
TGCH | 10.6
AICH | 15.1
AGCH | 11.6
AHCH | 2.08
AQCH | 32.7
RGCH | ≤ 0.25
AQTH | ≤ 0.25
MICD | ≤ 0.25
EHIV | ≤ 0.25
FHVI | ≤ 0.25
GTWL | ≤ 0.25
IFFD | ≤ 0.25
KVLP | ≤ 0.25
LFKL | ≤ 0.25
SQLI | 11.8
ATLS | 10.6
ATLI | 15.7
YTLI | 12.8
FTLI | 10.3
QPLI | ≤ 0.25
ATLT | 10.2

Variant | enrichment ratio
KYLI | ≤ 0.25
SILI | 4.12
DPLI | ≤ 0.25
SPLI | ≤ 0.25
STLI | 12.4
SDYI | ≤ 0.25
CPPL | ≤ 0.25
LICH | ≤ 0.25
GFMC | ≤ 0.25
RVDS | ≤ 0.25
INFA | ≤ 0.25
TVQC | 4.14
FEAI | ≤ 0.25
LSQY | ≤ 0.25
IILI | ≤ 0.25
SALI | 12.2
GALI | 14.1
KALI | ≤ 0.25
NALI | 4.49
ITLI | 8.76
KQLI | ≤ 0.25
GTLI | 15.8
GYLI | 0.357
GALS | 5.05

Variant | enrichment ratio
GALA | 2.12
YALI | 13.3
ERQV | ≤ 0.25
LRKP | ≤ 0.25
KPPH | ≤ 0.25
TPRP | ≤ 0.25
FDPD | ≤ 0.25
PKVE | ≤ 0.25
RSAQ | ≤ 0.25
CTLI | ≤ 0.25
TTLI | 12.4
LTLI | 0.384
HFLI | ≤ 0.25
HALA | ≤ 0.25
HALI | 12.2
LMQH | ≤ 0.25
KFYQ | ≤ 0.25
CSGS | ≤ 0.25
WWST | ≤ 0.25
FRNI | ≤ 0.25
FVQK | ≤ 0.25
TVQN | 12.1
SPQN | ≤ 0.25
SPQV | ≤ 0.25

Variant | enrichment ratio
SPQQ | ≤ 0.25
NVQK | ≤ 0.25
TVQQ | 12.6
TVQK | 15.5
PVQV | ≤ 0.25
PVQQ | ≤ 0.25
TVEN | ≤ 0.25
TVQV | 12.7
DRLY | ≤ 0.25
RFEM | ≤ 0.25
RQMN | ≤ 0.25
HNHV | ≤ 0.25
THPW | ≤ 0.25
LWEP | ≤ 0.25
VYIW | ≤ 0.25
GCNG | ≤ 0.25
ANGR | ≤ 0.25
ANVM | 14.9
ANDM | ≤ 0.25
ARVA | ≤ 0.25
AHGH | ≤ 0.25
ARVM | 14.7
ARGM | ≤ 0.25
ANDS | ≤ 0.25

Variant | enrichment ratio
ANGM | 21.9
ANGH | 11.6
ANGP | ≤ 0.25
ANGD | ≤ 0.25
SWFD | ≤ 0.25
HSAA | ≤ 0.25
FPVD | ≤ 0.25
VQYV | ≤ 0.25
DVLV | ≤ 0.25
PCEH | ≤ 0.25
WFYE | ≤ 0.25
LTRP | ≤ 0.25
YRLF | ≤ 0.25
ANCK | 6.46
ANNM | 12.9
ANPM | ≤ 0.25
RPWW | ≤ 0.25
HFCW | ≤ 0.25
QRGV | ≤ 0.25
QNHV | ≤ 0.25
QNGV | 22.1
QNGM | 16
QNYM | ≤ 0.25
QNGD | ≤ 0.25

Variant | enrichment ratio
EKNQ | ≤ 0.25
NNYE | ≤ 0.25
HMKK | ≤ 0.25
DNAG | ≤ 0.25
FMVV | ≤ 0.25
MREV | ≤ 0.25
HMSI | ≤ 0.25
QCTL | ≤ 0.25
SHCI | 6.63
VHCQ | ≤ 0.25
SHCA | 2.47
THCQ | 14.3
SHCQ | 21.1
YHCQ | ≤ 0.25
PQRE | ≤ 0.25
TLYI | 0.826
RITC | ≤ 0.25
RFYH | ≤ 0.25
FWFN | ≤ 0.25
ERAC | ≤ 0.25
SFAL | ≤ 0.25
SAAL | 12.8
SIAL | 15.1
SRAL | ≤ 0.25

Variant | enrichment ratio
SKRL | ≤ 0.25
SPAL | ≤ 0.25
SKNL | ≤ 0.25
KYAL | ≤ 0.25
SQAL | 7.54
SNAL | 12.1
RIAL | ≤ 0.25
SKAL | 12.2
ETHL | ≤ 0.25
VYRH | ≤ 0.25
PVYN | ≤ 0.25
RLWM | ≤ 0.25
LPNQ | ≤ 0.25
YSKE | ≤ 0.25
NNAF | ≤ 0.25
TTGS | 8.05
WDHH | ≤ 0.25
GVIH | ≤ 0.25
QAPP | ≤ 0.25
SLAL | 10.6
QEAL | ≤ 0.25
WIAL | ≤ 0.25
NSAL | ≤ 0.25
TIAL | 12.9

Variant | enrichment ratio
ITAL | 0.733
STAL | 11.5
NIAL | 1.57
YTAL | ≤ 0.25
SSAL | 12.2
MTAL | 5.98
TTAL | 18.4
YSQQ | ≤ 0.25
PRCN | ≤ 0.25
RSCH | ≤ 0.25
DCRN | ≤ 0.25
MFPC | ≤ 0.25
YLTE | ≤ 0.25
MMTL | 13.2
NVTL | ≤ 0.25
TSTL | 20.7
METL | 3.99
WITL | 0.966
MATL | 7.59
FVLT | ≤ 0.25
WYAY | ≤ 0.25
KNFK | ≤ 0.25
MYGA | ≤ 0.25
GWFA | ≤ 0.25

Variant | enrichment ratio
RSRM | ≤ 0.25
GCLA | 6.8
GCLS | 19.3
GCLN | 11.5
KCLN | ≤ 0.25
GCLT | 6.49
GCNL | ≤ 0.25
VRSC | ≤ 0.25
YKWM | ≤ 0.25
FFSC | ≤ 0.25
NGSC | ≤ 0.25
TGSC | 20.2
GGSC | 9.93
QGSC | 12
FVSC | ≤ 0.25
FEYD | ≤ 0.25
FCVK | ≤ 0.25
ESKA | ≤ 0.25
NEVN | ≤ 0.25
VAFL | 3.05
WLWC | ≤ 0.25
GGWL | ≤ 0.25
QCWL | 13.1
QCDS | ≤ 0.25

Variant | enrichment ratio
QCGD | ≤ 0.25
QCNL | ≤ 0.25
QCWI | 37.7
VIGT | ≤ 0.25
IMSW | ≤ 0.25
VEWI | 12.2
VEWH | 13.7
VRWH | ≤ 0.25
VEWS | 2.49
VLWG | ≤ 0.25
VELA | ≤ 0.25
VEWG | 18.1
VRWG | ≤ 0.25
VLWH | ≤ 0.25
PTWI | ≤ 0.25
FAIR | ≤ 0.25
IVHI | ≤ 0.25
MQLF | 2.66
IWYQ | ≤ 0.25
ATSW | 1.32
HLTG | 1.04
GCLG | 14.9
SPLG | ≤ 0.25
SCLG | 12.6

Variant | enrichment ratio
STLG | 14.5
KCLG | ≤ 0.25
QCLG | 2.4
KALG | ≤ 0.25
NALG | 0.397
SWLG | ≤ 0.25
PWLG | ≤ 0.25
PTLG | ≤ 0.25
SALG | 15.9
WEVH | ≤ 0.25
HANP | ≤ 0.25
NMEQ | ≤ 0.25
ILFS | ≤ 0.25
QRWI | ≤ 0.25
ISPF | ≤ 0.25
CVQT | ≤ 0.25
FQLG | 16.7
SQLG | 19.1
DPLG | ≤ 0.25
SGLG | 15.5
TGLG | 10.1
WQLG | ≤ 0.25
FDLG | ≤ 0.25
KQLG | ≤ 0.25

Variant | enrichment ratio
NGLG | ≤ 0.25
EQLG | ≤ 0.25
SYLG | 9.61
TQLG | 16.7
GAQK | ≤ 0.25
NGQA | ≤ 0.25
VMKG | ≤ 0.25
ILNQ | ≤ 0.25
DMSW | ≤ 0.25
TCQW | ≤ 0.25
LQMI | ≤ 0.25
MMFL | ≤ 0.25
HDFE | ≤ 0.25
WLYA | ≤ 0.25
KYLG | ≤ 0.25
MQWG | 4.64
SELG | 25.3
MQLA | ≤ 0.25
MQLG | 22
SFLG | 10.9
